Assay [1] concerns the target Cytochrome P450 2C19 (Homo sapiens) (UniProt P33261). The experiment in a line: NVS_ADME_hCYP2C19: NovaScreen (NVS) CYP450-related Enzyme Activity (ADME) Assay for human CYP2C19 (AID 2283113).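 Note: potency for inhibition seen as loss of fluorescent signal.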 The essentials: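 Cell-free assay of recombinant human CYP2C19 expressed in insect cells, with a fluorogenic substrate; fluorescence intensity read 1 hour after dosing. Loss of signal relative to acetonitrile negative control indicates inhibition. Primary screen at 10 uM in duplicate, then concentration series.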

The target in assay [2] is human CYP2C9, CYP2C9 (gene 1559) (UniProt P11712). The experiment in a line: NVS_ADME_hCYP2C9: NovaScreen (NVS) CYP450-related Enzyme Activity (ADME) Assay for human CYP2C9 (AID 2283108). The essentials:
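Fluorescence readout of CYP2C9 activity (SF9-expressed human enzyme) at 0.75 h. The primary screen used 10 uM in duplicate, with concentration-response follow-up for actives; acetonitrile was the negative control.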

The target of assay [3] is human CYP2D6, CYP2D6 (gene 1565) (UniProt P10635). Briefly: NVS_ADME_hCYP2D6: NovaScreen (NVS) CYP450-related Enzyme Activity (ADME) Assay for human CYP2D6 (AID 2283107). The essentials: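 Cell-free assay using recombinant enzyme expressed in insect cells, with fluorescence-intensity readout of enzyme activity 1 hour after chemical dosing. Loss of signal versus acetonitrile negative control indicates inhibition. Primary screen ran in duplicate at 10 uM; actives were retested in concentration series.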
Sequence of human CYP2D6, CYP2D6 (gene 1565) (P10635 whole entry, looked up): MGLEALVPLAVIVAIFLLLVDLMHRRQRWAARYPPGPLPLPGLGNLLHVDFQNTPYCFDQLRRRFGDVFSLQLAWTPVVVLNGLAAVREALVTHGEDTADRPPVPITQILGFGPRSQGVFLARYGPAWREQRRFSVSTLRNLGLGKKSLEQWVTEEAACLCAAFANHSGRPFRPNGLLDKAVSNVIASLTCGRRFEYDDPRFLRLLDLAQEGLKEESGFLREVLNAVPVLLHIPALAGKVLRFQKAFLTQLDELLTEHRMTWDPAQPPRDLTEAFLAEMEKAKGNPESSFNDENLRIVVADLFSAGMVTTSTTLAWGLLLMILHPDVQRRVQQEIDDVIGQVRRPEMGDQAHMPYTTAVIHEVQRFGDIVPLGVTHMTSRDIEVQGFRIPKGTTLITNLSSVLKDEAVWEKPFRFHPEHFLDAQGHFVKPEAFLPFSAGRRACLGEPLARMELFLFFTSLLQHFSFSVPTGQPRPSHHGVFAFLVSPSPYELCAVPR

Assay [4] addresses rat CYP2A2, Cyp2a2 (gene 24895) (UniProt P15149). Briefly: NVS_ADME_rCYP2A2: NovaScreen (NVS) CYP450-related Enzyme Activity (ADME) Assay for rat CYP2A2 (AID 2283116). In short, it runs like this:
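Compounds first tested in duplicate at 10 uM, then in singleton concentration series up to 20 uM when over threshold. Activity of the recombinant enzyme read by fluorescence at 0.2 h, normalised to acetonitrile vehicle.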

Assay [5] has as its target rat CYP2A1, Cyp2a1 (gene 24894) (UniProt P11711). Briefly: NVS_ADME_rCYP2A1: NovaScreen (NVS) CYP450-related Enzyme Activity (ADME) Assay for rat CYP2A1 (AID 2283114; active = hit-call score of the fitted dose curve at least 0.9, where 1 is the maximum; inactive = score below 0.9). In short, it runs like this: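 Cell-free fluorescence enzyme-activity read on recombinant rat CYP2A1, taken 0.75 h post-dosing. Compounds were screened in duplicate at 10 uM, then hits tested in concentration series (max 20 uM); inhibition scored relative to acetonitrile baseline.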

The target in assay [6] is Cytochrome P450 3A4 (Homo sapiens) (UniProt P08684). Briefly: NVS_ADME_hCYP3A4: NovaScreen (NVS) CYP450-related Enzyme Activity (ADME) Assay for human CYP3A4 (AID 2283110). In short, it runs like this: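 Compounds screened in duplicate at 10 uM, with follow-up concentration-response for actives, against insect-cell-expressed recombinant enzyme. Activity read by fluorescence 0.33 h after dosing; loss of signal versus acetonitrile control indicates inhibition.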
Sequence of Cytochrome P450 3A4 (Homo sapiens) (P08684 whole entry, looked up): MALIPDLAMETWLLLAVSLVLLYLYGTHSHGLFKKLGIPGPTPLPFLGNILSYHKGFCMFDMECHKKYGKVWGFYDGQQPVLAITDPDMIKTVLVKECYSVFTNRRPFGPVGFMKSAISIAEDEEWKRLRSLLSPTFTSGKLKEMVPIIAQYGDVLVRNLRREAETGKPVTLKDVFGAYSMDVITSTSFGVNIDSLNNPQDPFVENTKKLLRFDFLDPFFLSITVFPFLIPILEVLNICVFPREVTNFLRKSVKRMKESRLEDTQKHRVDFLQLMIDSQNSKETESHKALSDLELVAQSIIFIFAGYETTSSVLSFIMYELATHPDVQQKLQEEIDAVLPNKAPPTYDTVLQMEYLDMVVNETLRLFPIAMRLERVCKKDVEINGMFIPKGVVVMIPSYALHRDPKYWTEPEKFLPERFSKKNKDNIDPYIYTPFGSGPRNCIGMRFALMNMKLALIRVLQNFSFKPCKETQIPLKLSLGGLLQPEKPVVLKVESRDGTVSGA

Assay [7] has as its system rat CYP2B1, gene 24300. Briefly: NVS_ADME_rCYP2B1: NovaScreen (NVS) CYP450-related Enzyme Activity (ADME) Assay for rat CYP2B1 (AID 2283117). The essentials:
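Cell-free fluorescence enzyme assay, recombinant rat CYP2B1, 0.75 h after dosing. Single-concentration duplicates at 10 uM preceded concentration series (max 20 uM) for actives; acetonitrile as negative-control baseline.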

Assay [8] deals with rat CYP2C11, Cyp2c11 (gene 29277) (UniProt P08683). The experiment in a line: NVS_ADME_rCYP2C11: NovaScreen (NVS) CYP450-related Enzyme Activity (ADME) Assay for rat CYP2C11 (AID 2283118). The method, then:
(§1) NVS_ADME_rCYP2C11 is a biochemical, single-readout assay that uses extracted gene-proteins in a cell-free assay. Measurements were taken 0.33 hour after chemical dosing in a 96-well plate.NVS_ADME_rCYP2C11 is one of one assay component(s) measured or calculated from the NVS_ADME_rCYP2C11 assay. It is designed to make measurements of enzyme activity, a form of enzyme reporter, as detected with fluorescence intensity signals by Fluorescence technology.Data from the assay component NVS_ADME_rCYP2C11 was analyzed into 1 assay endpoint. This assay endpoint, NVS_ADME_rCYP2C11, was analyzed in the positive analysis fitting direction relative to Acetonitrile as the negative control and baseline of activity. Using a type of enzyme reporter, loss-of-signal activity can be used to understand changes in the enzymatic activity as they relate to the gene Cyp2c11. Furthermore, this assay endpoint can be referred to as a primary readout, because this assay has produced multiple assay endpoints where this one serves a enzymatic activity function. To generalize the intended target to other relatable targets, this assay endpoint is annotated to the cyp intended target family, where the subfamily is xenobiotic metabolism.
Binding assays used specific radioligands (tritiated, iodinated) with non-radioactive competitive displacement ligands in agonist or antagonist protocols (as indicated) and various reference compounds and inhibitors to titrate specific binding to receptors and transporters. Most enzyme assays (CYPs, kinases, phosphatases, proteases, HDACs) used recombinant protein and specific substrates (fluorescence mostly, some colorimetric and radioactive) and inhibitors, followed by a biochemical separation of substrate and product. All assays for the biochemical HTS were initially run in duplicate at a single concentration (10 uM for CYP450 assays and 25 uM for all others). […] Each assay was run with positive and negative controls, and concurrent controls on every plate. The follow-up (secondary) screen tested active chemical-pairs in concentration series, as well as a few additional assays not tested in the primary screen, some selected negative inactives, and several cases re-run in the concentration series for confirmatory purposes.

For assay [9], the target named is human CYP2J2, CYP2J2 (gene 1573) (UniProt P51589). The experiment in a line: NVS_ADME_hCYP2J2: NovaScreen (NVS) CYP450-related Enzyme Activity (ADME) Assay for human CYP2J2 (AID 2283106). The method, then: as §1, with “NVS_ADME_hCYP2J2” for “NVS_ADME_rCYP2C11”, “1” for “0.33”, “plate.NVS_ADME_hCYP2J2” for “plate.NVS_ADME_rCYP2C11”, “NVS_ADME_hCYP2J2,” for “NVS_ADME_rCYP2C11,”, “CYP2J2.” for “Cyp2c11.”, “metabolism. […]” for “metabolism.”
Sequence of human CYP2J2, CYP2J2 (gene 1573) (P51589 whole entry, looked up): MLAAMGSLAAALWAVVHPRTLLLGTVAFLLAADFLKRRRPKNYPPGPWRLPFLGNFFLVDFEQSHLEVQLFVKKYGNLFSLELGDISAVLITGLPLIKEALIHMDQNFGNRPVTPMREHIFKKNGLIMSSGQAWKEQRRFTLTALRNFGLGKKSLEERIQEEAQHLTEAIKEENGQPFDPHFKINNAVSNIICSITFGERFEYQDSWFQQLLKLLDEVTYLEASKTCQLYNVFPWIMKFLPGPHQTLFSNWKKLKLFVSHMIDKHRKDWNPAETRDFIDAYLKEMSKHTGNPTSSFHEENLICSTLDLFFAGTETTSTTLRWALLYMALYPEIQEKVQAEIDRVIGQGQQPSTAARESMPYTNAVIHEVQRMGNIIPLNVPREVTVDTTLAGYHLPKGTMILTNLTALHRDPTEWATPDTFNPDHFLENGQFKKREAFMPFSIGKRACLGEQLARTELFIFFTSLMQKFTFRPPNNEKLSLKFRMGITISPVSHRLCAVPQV

In assay [10] the target is human CYP4F12, CYP4F12 (gene 66002) (UniProt Q9HCS2). The experiment in a line: NVS_ADME_hCYP4F12: NovaScreen (NVS) CYP450-related Enzyme Activity (ADME) Assay for human CYP4F12 (AID 2283111). The essentials: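 Recombinant enzyme with a fluorescent substrate, signal read at 0.5 h post-dose; activity loss analysed relative to acetonitrile. Compounds first run in duplicate at 10 uM, with follow-up concentration-response testing of actives.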
Sequence of human CYP4F12, CYP4F12 (gene 66002) (Q9HCS2 whole entry, looked up): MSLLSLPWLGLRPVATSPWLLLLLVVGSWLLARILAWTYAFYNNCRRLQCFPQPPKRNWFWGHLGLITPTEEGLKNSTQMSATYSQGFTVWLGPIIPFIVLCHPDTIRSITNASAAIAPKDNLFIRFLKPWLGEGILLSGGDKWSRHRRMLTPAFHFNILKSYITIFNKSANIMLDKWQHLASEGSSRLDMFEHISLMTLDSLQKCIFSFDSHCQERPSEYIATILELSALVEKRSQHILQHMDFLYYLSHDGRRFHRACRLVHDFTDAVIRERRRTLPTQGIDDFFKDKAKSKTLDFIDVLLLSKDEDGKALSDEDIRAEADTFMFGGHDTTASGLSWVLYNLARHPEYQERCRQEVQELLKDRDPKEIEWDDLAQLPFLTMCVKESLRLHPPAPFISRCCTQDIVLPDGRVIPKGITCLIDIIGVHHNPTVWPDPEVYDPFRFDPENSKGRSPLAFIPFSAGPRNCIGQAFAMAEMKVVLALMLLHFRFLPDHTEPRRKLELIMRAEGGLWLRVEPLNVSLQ

Several values for one entry are separate records, joined by “and”; a condition that tells them apart may be missing. Equal values may be shown once. Results filed as inconclusive are left out. Where a structure was tested more than once in an assay, its records may differ in their call. Activity calls are given as the source filed them. Rule for the calls, unless noted: active = hit-call score of the fitted dose curve at least 0.9, where 1 is the maximum; inconclusive = response in the unintended direction; inactive = score below 0.9.

Sequence of rat CYP2A2, Cyp2a2 (gene 24895) (P15149 whole entry, looked up): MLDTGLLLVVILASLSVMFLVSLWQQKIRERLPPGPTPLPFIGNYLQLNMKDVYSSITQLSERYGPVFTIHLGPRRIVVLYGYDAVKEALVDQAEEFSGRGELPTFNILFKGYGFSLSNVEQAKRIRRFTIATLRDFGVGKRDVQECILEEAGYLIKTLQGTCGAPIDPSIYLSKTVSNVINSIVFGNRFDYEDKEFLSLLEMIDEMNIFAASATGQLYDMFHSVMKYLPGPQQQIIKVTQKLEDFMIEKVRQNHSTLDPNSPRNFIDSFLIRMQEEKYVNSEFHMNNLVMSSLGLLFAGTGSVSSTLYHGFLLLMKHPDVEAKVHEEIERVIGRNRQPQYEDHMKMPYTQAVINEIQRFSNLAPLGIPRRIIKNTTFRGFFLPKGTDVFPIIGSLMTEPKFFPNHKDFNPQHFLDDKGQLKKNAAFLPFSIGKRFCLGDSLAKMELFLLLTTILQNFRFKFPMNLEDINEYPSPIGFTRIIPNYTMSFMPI
Sequence of rat CYP2A1, Cyp2a1 (gene 24894) (P11711 whole entry, looked up): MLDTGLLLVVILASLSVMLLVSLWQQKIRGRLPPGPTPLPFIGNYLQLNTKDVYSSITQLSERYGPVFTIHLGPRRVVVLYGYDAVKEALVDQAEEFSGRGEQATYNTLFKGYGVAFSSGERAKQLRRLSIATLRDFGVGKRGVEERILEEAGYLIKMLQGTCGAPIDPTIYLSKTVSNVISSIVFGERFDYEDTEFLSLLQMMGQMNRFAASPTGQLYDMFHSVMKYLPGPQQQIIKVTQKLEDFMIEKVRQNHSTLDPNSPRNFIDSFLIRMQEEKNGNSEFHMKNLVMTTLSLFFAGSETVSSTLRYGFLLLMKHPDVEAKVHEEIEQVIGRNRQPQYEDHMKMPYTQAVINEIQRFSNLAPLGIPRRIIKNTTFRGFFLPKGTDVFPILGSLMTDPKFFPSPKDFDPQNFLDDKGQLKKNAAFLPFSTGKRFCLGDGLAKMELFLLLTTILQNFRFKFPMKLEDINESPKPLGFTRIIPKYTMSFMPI
Sequence of human CYP2C9, CYP2C9 (gene 1559) (P11712 whole entry, looked up): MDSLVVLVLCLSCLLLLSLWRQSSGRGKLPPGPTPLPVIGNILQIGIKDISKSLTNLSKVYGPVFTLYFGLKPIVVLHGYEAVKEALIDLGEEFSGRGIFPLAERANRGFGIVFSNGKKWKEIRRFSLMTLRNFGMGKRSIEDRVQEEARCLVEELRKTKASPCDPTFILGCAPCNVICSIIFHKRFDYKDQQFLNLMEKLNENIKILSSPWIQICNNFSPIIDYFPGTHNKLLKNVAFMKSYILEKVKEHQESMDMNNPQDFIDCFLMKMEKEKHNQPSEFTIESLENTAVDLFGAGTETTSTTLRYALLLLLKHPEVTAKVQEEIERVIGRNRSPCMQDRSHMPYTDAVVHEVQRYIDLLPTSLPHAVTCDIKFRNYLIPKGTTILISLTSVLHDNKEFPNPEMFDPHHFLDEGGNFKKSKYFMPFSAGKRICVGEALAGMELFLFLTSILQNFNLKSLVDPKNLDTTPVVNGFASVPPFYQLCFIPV
Sequence of rat CYP2C11, Cyp2c11 (gene 29277) (P08683 whole entry, looked up): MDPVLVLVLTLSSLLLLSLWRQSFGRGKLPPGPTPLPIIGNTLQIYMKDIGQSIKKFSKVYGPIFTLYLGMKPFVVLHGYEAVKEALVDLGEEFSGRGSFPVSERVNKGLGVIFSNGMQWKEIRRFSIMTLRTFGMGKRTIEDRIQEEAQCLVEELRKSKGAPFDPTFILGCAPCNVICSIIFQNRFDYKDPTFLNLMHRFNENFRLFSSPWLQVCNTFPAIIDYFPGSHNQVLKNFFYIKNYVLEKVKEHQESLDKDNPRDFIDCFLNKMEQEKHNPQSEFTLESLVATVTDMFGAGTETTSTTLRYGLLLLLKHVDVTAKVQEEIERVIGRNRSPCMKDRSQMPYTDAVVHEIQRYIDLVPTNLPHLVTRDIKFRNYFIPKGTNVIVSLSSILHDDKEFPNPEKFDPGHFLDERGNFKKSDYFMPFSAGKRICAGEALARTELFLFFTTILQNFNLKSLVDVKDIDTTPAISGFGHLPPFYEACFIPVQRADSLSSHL

With `O=S(=O)(c1ccc(Cl)cc1)c1ccc(Cl)cc1`, in assay [1], the AC50 is 1.39 µM (active) and 821 nM (active).

As to `COc1cc(-c2ccc(N)c(OC)c2)ccc1N`, the AC50 is 7.03 µM (active) in [2]; 3.49 µM (active) and 2.33 µM (active) in [1].

With `O=C(O)C(F)(F)C(F)(F)C(F)(F)C(F)(F)C(F)(F)C(F)(F)C(F)(F)C(F)(F)C(F)(F)C(F)(F)F`, the half-maximal activity concentration (AC50) in [2] was 1.58 µM (active); in assay [1], 16.2 µM (active).

Take `CCCCCCCCC(=O)NCc1ccc(O)c(OC)c1`: the AC50 is 3450 nM (active) in assay [3], 3.95 µM (active) in assay [2] and 1.66 µM (active) in assay [1].

Consider `Nc1ccc(-c2ccc(N)c(Cl)c2)cc1Cl`, for which the AC50 in assay [2] was 1.24 µM (active); in [1], 2.34 µM (active).

Take `CCN1CCC2(CC1)COc1cc3c(cc12)N(C(=O)c1ccc(-c2ccc(-c4nnc(C)o4)cc2C)cc1)CC3`: the AC50 in [1] was 2.84 µM (active).

For the compound `BrCCBr`, the compound was classed as inactive in assay [4].

On to `CCOC(=O)Nc1cccc(OC(=O)Nc2ccccc2)c1`, for which the AC50 in [5] is 6840 nM (active).

Turning to `CC1(C)CCC(Cc2ccc(Cl)cc2)C1(O)Cn1cncn1` (stereo not given), the AC50 was 0.419 µM (active) in assay [2]; 2750 nM (active) in [6]; 0.304 µM (active) in assay [1]; 2500 nM (active) in assay [5]; 40.4 nM (active) in assay [4]; 385 nM (active) in assay [7]. For the same compound, the AC50 in assay [8] is 121 nM (active).

With `CCOP(=S)(OCC)SCSP(=S)(OCC)OCC`, the AC50 in [1] is 4.36 µM (active).

As to `CC12CC1(C)C(=O)N(c1cc(Cl)cc(Cl)c1)C2=O` (stereo not given), in assay [6], the result was inactive. Moreover, the AC50 in assay [5] was 881 nM (active); in assay [4], 4980 nM (active).

With `O=C1C2(Cl)C3(Cl)C4(Cl)C(Cl)(Cl)C5(Cl)C3(Cl)C1(Cl)C5(Cl)C24Cl` (stereo not given), the AC50 in assay [2] is 82.1 nM (active) and 2.8 µM (active) and 487 nM (active); in [1], 458 nM (active) and 1.44 µM (active) and 374 nM (active); in assay [7], 1.61 µM (active) and 5.98 µM (active); in [8], 193 nM (active) and 1.16 µM (active) and 250 nM (active). Besides, the compound was classed as inactive in [6] and in assay [7].

As to `CC(C)(C)c1cc(O)ccc1O`, the values for the AC50 in [3], in assay [2] and in assay [1] were 7540 nM (active), 5.93 µM (active) and 5.9 µM (active), respectively. Also, the compound was called inactive in assay [6].

For `Nc1cccc2ccccc12`, in assay [3], the AC50 is 3450 nM (active).

As to `COP(=S)(OC)Oc1ccc(S(=O)(=O)N(C)C)cc1`, the AC50 in assay [2] is 0.0779 µM (active); in assay [1] it was 0.19 µM (active).

Take `Oc1ccc(-c2ccccc2)cc1`: in [1], the AC50 is 0.47 µM (active).

As for `COc1cc2c(cc1OC)[C@@]13CCN4CC5=CCO[C@H]6CC(=O)N2[C@H]1[C@H]6[C@H]5C[C@H]43`, the AC50 in [3] is 5000 nM (active).

Turning to `COP(=S)(OC)Oc1ccc(Sc2ccc(OP(=S)(OC)OC)cc2)cc1`, the AC50 in assay [9] is 3300 nM (active); in assay [2], 505 nM (active) and 5.52 µM (active); in assay [1], 4.32 µM (active) and 1.06 µM (active); in [8], 8460 nM (active).

`CCOP(=S)(OCC)Oc1ccc(S(C)=O)cc1` (stereo not given): the values for the AC50 in assay [2] and in assay [1] were 3.31 µM (active) and 0.528 µM (active), respectively.

Turning to `Fc1ccc(C2(Cn3cncn3)OC2c2ccccc2Cl)cc1` (stereo not given), the AC50 was 6.5 µM (active) in [2]; 5960 nM (active) in assay [6]; 1.56 µM (active) in assay [1]; 2980 nM (active) in [5]; 353 nM (active) in [4]; 3090 nM (active) in assay [7]. In addition, in [8], the AC50 is 974 nM (active).

As to `CC(C)(c1ccccc1)c1ccc(O)c(C(C)(C)c2ccccc2)c1`, the result in [6] was inactive.

Turning to `CC(=O)[O][Hg][c]1ccccc1`, the AC50 in assay [3] was 4160 nM (active); in assay [2], 9.85 µM (active); in assay [6] it was 1280 nM (active); in [10] it was 1900 nM (active); in assay [1], 1.04 µM (active).

On to `Clc1ccc(C2(Cn3cncn3)CC(Br)CO2)c(Cl)c1` (stereo not given), for which the AC50 in assay [2] is 6.63 µM (active); in [6] it was 2000 nM (active); in assay [1], 0.243 µM (active); in assay [5] it was 577 nM (active); in [4], 82.9 nM (active); in assay [7], 41.1 nM (active). The AC50 in assay [8] was 1590 nM (active).

For `CCC(=O)C(CC(C)N(C)C)(c1ccccc1)c1ccccc1` (stereo not given), in [3], the AC50 is 1230 nM (active).

With `Cn1sc(Cl)cc1=O`, the figures for the AC50 in assay [6] and in [1] were 2770 nM (active) and 5.77 µM (active), respectively.

Regarding `CC(C)C1CCC(Cc2ccc(Cl)cc2)C1(O)Cn1cncn1` (stereo not given), the AC50 in assay [4] is 106 nM (active); in [7], 2040 nM (active).

What is called AC50 is the concentration giving half of the maximal activity seen.
